In the library only some 2.1% were active in any assay of this set; here they are far more common.
ClpP mod = qHTS Assay for Activators of ClpP; 340,000 tested, 1.9% active; purified B. subtilis ClpP, FRET peptide cleavage, 20 min; Potency, µM (titrated, usually from 57.5 µM), inactives show at the highest dose activity change, negative = active; ATP-dependent Clp protease proteolytic subunit (Bacillus subtilis (strain 168)), P80244; active = well fitted falling curve with a large enough effect; inconclusive = small, poorly fitted or top-dose-only effect; inactive = no such curve, though single readings can be large or run the other way; also: potency is read from the fitted curve at half-maximal effect; the source files actives as falling curves though it sought activators and does not explain the sign; nearly all actives have a fitted effect of over 65% in size
Target sequence (P80244 whole entry, looked up): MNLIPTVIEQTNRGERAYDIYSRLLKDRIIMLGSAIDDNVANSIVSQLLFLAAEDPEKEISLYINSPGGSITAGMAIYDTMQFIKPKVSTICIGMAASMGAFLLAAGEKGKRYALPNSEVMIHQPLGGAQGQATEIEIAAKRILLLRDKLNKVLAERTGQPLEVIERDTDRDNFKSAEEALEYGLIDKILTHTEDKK
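Purified B. subtilis ClpP, 10 microg/mL final in Tris/HCl pH8 with KCl, BSA, glycerol and Tween-20, cleaved an Abz/nitrotyrosine-quenched decapeptide. Fluorescence (ex 320, em 430) was read at 0 and 20 min at room temperature. Delta was normalized to 5.8 microM ADEP and DMSO/no-enzyme controls.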
p53 reactivation = qHTS assay for re-activators of p53 using a Luc reporter. AID 504706, 2011. Potency, µM (titrated, usually from 92.2 µM), without a hit: at the highest dose activity change, positive = activation, usual class: activators. 320,000 tested, 0.063% active. H1299 p53-A138V BP100-luciferase reporter, luminescence, 24 h; also: potency is read from the fitted curve at half-maximal effect; % of control where 0% means no effect; nearly all actives have a fitted effect of over 45% in size
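p53-null H1299 cells stably carrying temperature-sensitive p53-A138V and a BP100-luciferase reporter were pinned with compounds (4-point, 1:5 series) and held 24 hrs at 37 deg C. Luminescence was read 10 min after detection reagent.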
Giardia killer = Small Molecules that selectively kill Giardia lamblia: qHTS | activity change, % at 7.66 µM, hits read low | 340,000 tested, 0.15% active | Giardia lamblia trophozoite viability; in the data active = activity change below about -80%; inconclusive = between about -30% and that limit;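 also: parasites exposed to compound for two days anaerobically before the ATP read; % is scaled to controls: 0 for no effect and ±100 for the full control effect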
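Compounds were tested on trophozoites seeded at 100 cells/well and held 48 hrs at 37 deg C anaerobically. An ATP-based luminescent kit measured the remaining live cells.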
B2AR arrestin = qHTS assay of beta-arrestin-biased ligands of beta2-adrenergic receptor. 330,000 tested, 0.02% active. Beta-2 adrenergic receptor (Homo sapiens), P07550. AID 492947, 2010. Potency, µM (top dose mostly 46.1 µM), for inactives: at the highest dose activation, most hits filed as activators. beta-arrestin recruitment to beta2AR, cell-based reporter;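 also: potency is read from the fitted curve at half-maximal effect; 0% = DMSO controls and full agonism = EC100 isoproterenol or metaproterenol; nearly all actives have a fitted effect of over 65% in size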
Target sequence (P07550 whole entry, looked up): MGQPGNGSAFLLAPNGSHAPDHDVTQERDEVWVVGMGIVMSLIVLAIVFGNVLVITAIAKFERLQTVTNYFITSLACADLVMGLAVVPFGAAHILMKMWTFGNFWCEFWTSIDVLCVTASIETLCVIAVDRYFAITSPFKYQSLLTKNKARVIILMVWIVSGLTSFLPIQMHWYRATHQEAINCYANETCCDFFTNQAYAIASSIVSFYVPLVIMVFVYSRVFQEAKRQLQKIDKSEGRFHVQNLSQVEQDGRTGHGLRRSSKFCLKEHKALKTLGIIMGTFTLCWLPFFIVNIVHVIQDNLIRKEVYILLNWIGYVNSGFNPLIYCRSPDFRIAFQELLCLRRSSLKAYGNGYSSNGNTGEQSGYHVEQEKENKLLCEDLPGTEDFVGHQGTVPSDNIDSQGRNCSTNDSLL
Mito fusion act = qHTS Assay for Small Molecule Inhibitors of Mitochondrial Division or Activators of Mitochondrial Fusion. S. cerevisiae fusion-defective mutant growth rescue, CellTiterGlo 48 h. Potency, µM (highest dose often 46.1 µM), inactives show top-dose growth rescue (activation), most hits filed as activators. 320,000 tested, 0.23% active. AID 485298, 2010; also: potency is read from the fitted curve at half-maximal effect; % of control where 0% means no effect; nearly all actives have a fitted effect of over 45% in size
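S. cerevisiae fusion-defective temperature-sensitive mutants (e.g. fzo1-1, mgm1-5) grown 48 h at 37C in YPEG (ethanol/glycerol non-fermentable) medium with 23 nl compound per well; growth rescue read as CellTiterGlo luminescence.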
uPA surface inh = qHTS for Inhibitors of Cell Surface uPA Generation; 330,000 tested, 0.31% active; cell surface uPA generation assay, qHTS; Potency, µM (highest dose often 38.3 µM), for the others: at the highest dose activity change, negative = inhibition, actives largely listed as inhibitors; AID 540303, 2011; active = well fitted inhibition curve with a large enough effect; inconclusive = small, poorly fitted or top-dose-only effect; inactive = no such curve, though single readings can be large or run the other way; tested in mouse RAW 264.7 cells; also: potency is read from the fitted curve at half-maximal effect; % is scaled to controls: 0 for no effect and ±100 for the full control effect; nearly all actives have a fitted effect of over 55% in size
Active calls of the source: *. Unless noted, calls follow the shape of the dose curve; as a rule, active = well fitted curve in the direction sought with a large enough effect; inconclusive = small, poorly fitted or top-dose-only effect, or another doubt; inactive = no such curve, though single readings can be large; an effect the other way counts as inactive or inconclusive.

`COc1ccc(OCCCn2c(CCNC(=O)C3CCCCC3)nc3ccccc32)cc1` gave ClpP mod -5.4% and Giardia killer -6.5.
COc1ccccc1C(=O)NC(=O)CSc1nc(C)cs1 was read as ClpP mod 28.2µM*, p53 reactivation 7.9%, Giardia killer -3.1, B2AR arrestin -1.3%, Mito fusion act -2.4% and uPA surface inh 2.8%.
N#Cc1c2c(c(NCCN3CCOCC3)n3c1nc1ccccc13)CCCC2 was read as ClpP mod inconclusive, p53 reactivation -13.9%, Giardia killer -8.4, B2AR arrestin 0.6%, Mito fusion act 3.1% and uPA surface inh -7.9%.
Screening CC[C@H](C)[C@H]1O[C@]2(CC[C@@H]1C)C[C@@H]1C[C@@H](CC=C(C)[C@@H](O[C@H]3C[C@H](OC)[C@@H](O[C@H]4C[C@H](OC)[C@@H](O)[C@H](C)O4)[C@H](C)O3)[C@@H](C)C=CC=C3CO[C@@H]4[C@H](O)C(C)=C[C@@H](C(=O)O1)[C@]34O)O2 returned ClpP mod -12.2%, Giardia killer 10.8 and uPA surface inh 2.51µM*.
For Cc1ccc(-c2cc3cccc[n+]3cc2-c2ccc(C)cc2)cc1 the results were ClpP mod 2.82µM*, p53 reactivation -18.1%, Giardia killer 53.2, B2AR arrestin -0.1%, Mito fusion act -1.9% and uPA surface inh 10µM*.
`Cc1ccc(NC(=O)c2cnc(N3CCCCC3)c3ccccc23)cc1Cl` gave ClpP mod 31.6µM*.
Cc1ccc(-c2cc(C3C4C=CCC(C)C4C(=O)N3Cc3ccccc3)ccc2F)cc1 (configuration not stated) was read as Giardia killer -5.5.
`CCN(CC(=O)NC(C)C)Cc1nc2sc3c(c2c(=O)[nH]1)CCC3` gave ClpP mod 12.6µM*, p53 reactivation -0.2%, Giardia killer -8.5, B2AR arrestin 0.1%, Mito fusion act -2.3% and uPA surface inh -2.7%.
`CCN(CC)C(=O)CSc1nc(-c2cccs2)cc(-c2cccs2)c1C#N` gave ClpP mod 25.1µM*, p53 reactivation 26.7%, Giardia killer -7.4, B2AR arrestin -0.2%, Mito fusion act 22.0% and uPA surface inh -9.3%.
`C=C(C)COc1ccc(-c2nc(N)ncc2-c2ccc(OC)cc2)c(O)c1` gave p53 reactivation -23.3%, B2AR arrestin -0.4% and Mito fusion act -5.4%.
CC1(C)Cc2c(C#N)c(NCC3CCCO3)nc(-c3ccco3)c2CO1 (configuration not stated) was read as ClpP mod 11.2µM*, p53 reactivation -1.8%, Giardia killer -5.1, B2AR arrestin -0.2%, Mito fusion act 18.6% and uPA surface inh 1.1%.
`CCC(=O)N1CCN(c2ccc(NC(=O)c3ccc([N+](=O)[O-])o3)cc2)CC1` gave p53 reactivation -11.6%, Giardia killer inconclusive, B2AR arrestin -0.3%, Mito fusion act 1.8% and uPA surface inh -15.3%.
Screening Cc1cccc(-n2ncc3c(N4CCCc5ccccc54)ncnc32)c1 returned ClpP mod 31.6µM*, p53 reactivation inconclusive, Giardia killer 18.0, B2AR arrestin -1.0% and Mito fusion act 18.1%.
Screening COc1ccc(CCNC(=O)c2cnc3sc(N4CCOCC4)nn3c2=O)cc1 returned ClpP mod 28.2µM*.
`COC(=O)c1ccc(NC(=O)C2CC2)o1` gave ClpP mod 14.1µM*, p53 reactivation 1.8%, Giardia killer 28.3, B2AR arrestin -0.1%, Mito fusion act 4.3% and uPA surface inh 1.5%.
`CCCn1c(=O)[nH]c(=O)c2c1nc(-c1ccc(OC(F)(F)C(F)C(F)(F)F)cc1)n2CCOC` (configuration not stated) gave ClpP mod 28.2µM*, p53 reactivation -5.3%, Giardia killer 1.9, B2AR arrestin 0.1%, Mito fusion act 2.6% and uPA surface inh 2.5%.
For COc1ccccc1-c1cccc(-c2nc(C(=O)Nc3nccs3)cc3c2[C@@H](CCO)N(C(=O)CC2CC2)C3)c1 the results were ClpP mod -9.4%.
`Cc1scc(C(=O)N/N=C/c2ccc(Cl)s2)c1C` gave ClpP mod 0.8%, p53 reactivation inconclusive, Giardia killer 6.3, B2AR arrestin 2.7%, Mito fusion act 12.6µM* and uPA surface inh 4.4%.
`CC(C)C(=O)Nc1ccc2nc(SCC(=O)N3CCc4ccccc43)sc2c1` gave ClpP mod -5.8%.
For COc1ccccc1-c1sc2ccccc2c1-c1ccc(O)cc1 the results were ClpP mod 20µM*, p53 reactivation -1.4%, Giardia killer 18.5, B2AR arrestin -0.5% and uPA surface inh 1.8%.
Screening COc1nc(OC)nc(N2CCC(C(=O)NCc3ccco3)CC2)n1 returned ClpP mod 0.3%, p53 reactivation -2.9%, Giardia killer 0.4, B2AR arrestin -1.0% and Mito fusion act 6.5%.
`CC1(C)CC(=O)C(C#N)=C(NCCCO)C1` gave ClpP mod 0.9%, p53 reactivation 3.9%, Giardia killer 1.7, B2AR arrestin 0.4%, Mito fusion act 1.7% and uPA surface inh 5.1%.
`COc1ccccc1OCC(=O)NCCSCc1ccccc1Cl` gave ClpP mod 0.4%, p53 reactivation 5.1%, Giardia killer 14.4, B2AR arrestin 4.5%, Mito fusion act -1.7% and uPA surface inh 2.9%.
`Cc1cccc2nc(-c3cccc(NC(=O)Cc4ccccc4)c3)cn12` gave ClpP mod 28.2µM*, p53 reactivation 20.9%, Giardia killer inconclusive, B2AR arrestin 0.1%, Mito fusion act inconclusive and uPA surface inh -3.4%.
`Cc1coc2cc3oc(=O)c(CC(=O)NCc4cccc(Cl)c4)c(C)c3cc12` gave ClpP mod 4.4%.
`C=CCn1c(COc2cccc3ccc(C)nc23)nnc1SCC(=O)O` gave ClpP mod 35.5µM*, Giardia killer 5.7, Mito fusion act 2.2% and uPA surface inh 1.1%.
For Cc1ccc(Cc2c(-c3cccc(Cl)c3)nc3c(C)cc(Br)cn23)cc1 the results were ClpP mod -3.9%.
For NNC(=O)Cn1c(-c2ccccn2)nc2ccccc21 the results were ClpP mod 0.1%, p53 reactivation 4.0%, Giardia killer 12.9, B2AR arrestin -0.9%, Mito fusion act 0.9% and uPA surface inh 1.8%.

Source: PubChem (National Center for Advancing Translational Sciences (NCATS))
